The record followed here is PubChem BioAssay (Tox21).

Inconclusive results are not listed. A call without a number means that no potency is given here. The source made the active and inactive calls. Calls come from the whole dose curve; as a rule, active = well fitted cell-killing curve with a large enough effect in the repeat runs; inconclusive = weak or mixed curves, or effect the other way; inactive = flat fitted curve, though single readings scatter.
Potency is the fitted concentration of half-maximal effect.

The nature of this assay: qHTS assay to identify small molecule agonists of the estrogen receptor beta (ER-beta) signaling pathway - cell viability counter screen (AID 1259380). Note: nearly all actives have a fitted effect of over 30% in size. To be noted: ER-beta-bla HEK293T viability, CellTiter-Glo luminescence, 16 h; series mostly up to 92.4 µM. The text has this:
National Center for Advancing Translational Sciences [NCATS]
NIH Chemical Genomics Center [NCGC]
U.S. Environmental Protection Agency [EPA]
National Institutes of Environmental Health Sciences [NIEHS]
National Toxicology Program [NTP]
U.S. Food and Drug Administration [FDA]
Estrogen receptor (ER), a nuclear hormone receptor, plays an important role in development, metabolic homeostasis and reproduction. Two subtypes of ER, ER-alpha and ER-beta, have similar expression patterns with some uniqueness in both types. Endocrine disrupting chemicals (EDCs) and their interactions with steroid hormone receptors like ER causes disruption of normal endocrine function. To identify the compounds that activate ER signaling, an ER beta-UAS-bla GripTite cell line (Life Technologies, Madison, WI, USA) containing a beta-lactamase reporter gene under the control of an UAS response element was used to screen Tox21 10K compound library. The cytotoxicity of the Tox21 compound library against the ER-beta-bla cell line was tested in parallel by measuring the cell viability using CellTiter-Glo assay in the same wells.
Tox21 Assay Protocol Summary:
ER-beta-UAS-bla HEK293T cells were dispensed at 2,000 cells/5 uL of assay medium containing 2% charcoal stripped FBS per well into black wall/clear-bottom 1536-well plates using a Multidrop Combi (ThermoFisher Scientific, Waltham, MA) dispenser. After the assay plates were incubated at a 37C and 5% CO2 for 6 hr, 23 nL of compounds dissolved in DMSO, positive controls or DMSO only was transferred to the assay plate by a Pintool station (Kalypsys, San Diego, CA). The plates were incubated at 37C and 5% CO2 for 16 hr. Then 1 uL of LiveBLAzerTM B/G FRET substrate was added using a BioRAPTR FRD (Flying Reagent Dispenser, Aurora Discovery, San Diego, CA) and then the plates were incubated at room temperature for 2 hours, and fluorescence intensity was measured by an Envision plate reader (PerkinElmer, Shelton, CT). For cell viability readout that measures cytotoxicity, 4 uL/well of CellTiter-Glo reagent was added into the assay plates using a FRD. After 30 min incubation at room temperature, the luminescence intensity in the plates was measured using a ViewLux (PerkinElmer) plate reader.
(In qHTS, concentration-response curves come from the screen itself.)
As to `Nc1cccnc1N`, the Potency entry is “inactive”.

Consider `NC(=O)C1CO1` (stereo not given), for which the Potency result was “inactive”.

As to `CC/C=C\C/C=C\C/C=C\CCCCCCCC(=O)OC`, the Potency was 48.6 µM (active).

With `C=CC(=O)O[C@H]1C[C@@H]2CC[C@@]1(C)C2(C)C`, the Potency result was “inactive”.

For `CC1(C)[C@H](C(=O)OCc2cccc(Oc3ccccc3)c2)[C@@H]1C=C(Cl)Cl`, the Potency result is “inactive”.

Take `CC(=O)CC(N)=O`: the Potency result was “inactive”.

Take `CCc1cccc(CC)c1`: the Potency entry is “inactive”.

On to `Cc1c(Cl)c(=O)oc2cc(O)ccc12`, for which the Potency result was “inactive”.

Regarding `CCCCCN=C(N)N/N=C/c1c[nH]c2ccc(OC)cc12`, the Potency is 16.8 µM (active).

On to `NCc1ccco1`, for which the Potency result is “inactive”.

In the case of `CCC(C)(C)c1ccc(CC(C)CN2C[C@@H](C)O[C@@H](C)C2)cc1` (stereo not given in full), the Potency is 26.6 µM (active).

Consider `Cc1cc(Br)ccc1NC(=O)CCl`, for which the Potency was 30.6 µM (active).

Regarding `CC/C=C(\C)C=O`, the Potency entry is “inactive”.

As to `CN1CC[C@H](c2c(O)cc(O)c3c(=O)cc(-c4ccccc4Cl)oc23)[C@H](O)C1`, the Potency result was “inactive”.

`CCN(CCC#N)c1ccc(N=Nc2ccc([N+](=O)[O-])cc2)cc1`: the Potency entry was “inactive”.

For `CCCCCCCCCCCCS(=O)(=O)Cl`, the Potency is 14.6 µM (active).

For `CCCCCCCCCCCCCCCCCCNC(=O)OC1CCN(C(=O)OC[C@H](COC(=O)N(Cc2cccc[n+]2CC)C(=O)c2ccccc2OC)OC)CC1`, the Potency was 26.6 µM (active).

`Cn1ccnc1`: the Potency result was “inactive”.

With `O=C1C=CC(=O)N1c1cccc(N2C(=O)C=CC2=O)c1`, the Potency is 61.1 µM (active).

Regarding `C1CCSC1`, the Potency entry was “inactive”.

Take `CC/C(=C(/c1ccc(O)cc1)c1ccc(OCCN(C)C)cc1)c1ccccc1`: the Potency was 32 µM (active).

On to `Nc1cc([N+](=O)[O-])ccc1Cl`, for which the Potency entry is “inactive”.

`CCSCC`: the Potency result was “inactive”.

As to `C=CC(=O)OCC(Br)CBr` (stereo not given), the Potency result is “inactive”.

As for `c1ccc(-c2ccc(C(c3ccccc3)n3ccnc3)cc2)cc1` (stereo not given), the Potency was 29.8 µM (active).

On to `O=C(Nc1ccc([N+](=O)[O-])cc1)Nc1ccc([N+](=O)[O-])cc1` (tested in a mixture with another compound), for which the Potency was 0.596 µM (active).

Consider `C=C1CC[C@H]2O[C@]2(C)CC[C@@H]2[C@@H]1CC2(C)C`, for which the Potency result is “inactive”.

Regarding `Clc1nc(C(Cl)(Cl)Cl)c(Cl)c(Cl)c1Cl`, the Potency is 8.63 µM (active).

Consider `CCC(O)CO` (stereo not given), for which the Potency entry is “inactive”.

`Cc1cc(F)ccc1-c1cc(N2CC[C@@H](O)[C@H]2CO)ncc1N(C)C(=O)C(C)(C)c1cc(C(F)(F)F)cc(C(F)(F)F)c1`: the Potency was 47.8 µM (active).

As to `COc1ccc(OC)c(N=Nc2c(O)ccc3ccccc23)c1`, the Potency is 30.6 µM (active).

With `Cc1ccc(N=Nc2c(O)ccc3ccccc23)c(C)c1`, the Potency entry was “inactive”.

Consider `COCCC(=O)OC`, for which the Potency result is “inactive”.

Consider `O[Si](c1ccccc1)(c1ccccc1)c1ccccc1`, for which the Potency was 48.6 µM (active).

Turning to `N#CCCOCCC#N`, the Potency result was “inactive”.

Turning to `SC1CCCCC1`, the Potency entry is “inactive”.

In the case of `Cc1cccc(C)c1C`, the Potency result is “inactive”.

For `O=C(Cl)c1ccc(Cl)cc1Cl`, the Potency result was “inactive”.

In the case of `COc1cc(/C=C/C(=O)CC(=O)/C=C/c2ccc(O)c(OC)c2)ccc1O`, the Potency is 69 µM (active).

For the compound `Cc1c[nH]c(=O)[nH]c1=O`, the Potency result was “inactive”.
